Reference: PubChem BioAssay (Tox21)
“And” between values parts separate entries of the source, which are not always exact repeats. Equal values may be shown once. Inconclusive results are not listed. More than one record can exist for a structure, and the calls need not agree. The source made the active and inactive calls. Unless noted, calls come from the whole dose curve; as a rule, active = well fitted curve in the direction sought with a large enough effect in the repeat runs; inconclusive = weak or mixed curves; inactive = no such curve, though single readings can be large; an effect the other way counts as inactive or inconclusive.

Assays:
[1] = qHTS assay to identify small molecule agonists of the hypoxia (HIF-1) signaling pathway - cell viability counter screen (AID 1224844; calls by dose curve; note: nearly all actives have a fitted effect of over 50% in size; note: potency is the fitted concentration of half-maximal effect)
Procedure, shortened: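 Cells (HRE-bla ME-180, 2,000 per well) sat 5 hrs at 37C, got compound for 17 hrs, were read for CCF4-AM FRET, and were finally lysed with CellTiter-Glo for a 30 min room-temperature luminescence read.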

[2] = qHTS assay to identify small molecule agonists of H2AX (AID 1224845; active = well fitted activation curve with a large enough effect in the signal ratio in the repeat runs, not every such curve was filed as active; the % refers to the signal ratio)
Procedure, shortened: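 Wild-type CHO-K1 cells, plated overnight, exposed 3hr at 37C to 15 concentrations (0.76% DMSO final). Lysed, then HTRF anti-pH2AX (S139) cryptate and anti-H2AX-d2 antibodies, 24 hr room temperature; 665/620 nm emission read.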

[3] = qHTS assay to identify small molecule agonists of the hypoxia (HIF-1) signaling pathway (AID 1224846; active = well fitted activation curve with a large enough effect in the signal ratio in the repeat runs, not every such curve was filed as active; the % refers to the signal ratio)
Procedure, shortened: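 A low-serum medium (0.5% dialyzed FBS) holding 2,000 HRE-bla ME-180 cells per well is preincubated for 5 hrs, dosed with compounds by pintool, and kept a further 17 hrs at 37C, 5% CO2 before CCF4-AM FRET detection of beta-lactamase.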

[4] = qHTS assay to identify small molecule agonists of H2AX - cell viability counter screen (AID 1224847; calls by dose curve; note: nearly all actives have a fitted effect of over 30% in size; note: potency is the fitted concentration of half-maximal effect)
Procedure, shortened: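 After overnight plating of 1000 CHO-K1 cells per well, a 15-concentration compound series was applied for 3 hr at 37C. Luminescence from CellTiter-Glo, read following 30 min at room temperature, reflected cell viability.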

[5] = qHTS RealTime-Glo MT Cell Viability Assay in HepG2 cells - 24 hour (AID 1224867); note: nearly all actives have a fitted effect of over 50% in size; note: potency is the fitted concentration of half-maximal effect
Procedure, shortened: (§1)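 Real-time, nonlytic viability: 600 HepG2 cells/well mixed with NanoLuc enzyme plus prosubstrate; 5 h settle, compound (DMSO) added by pintool; luminescence monitored over 40 h at 37 C.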

[6] = qHTS RealTime-Glo MT Cell Viability Assay in HEK293 cells - 32 hour (AID 1224868); note: nearly all actives have a fitted effect of over 50% in size; note: potency is the fitted concentration of half-maximal effect
Procedure, shortened: (§2)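 Cells + reagent dispensed (600 cells/well, HEK293) → 5 h at 37 C/5% CO2 → 23 nL compound in DMSO pinned → 40 h at 37 C → luminescence read at 0, 8, 16, 24, 32, 40 h.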

[7] = A CellTox Green Cytotoxicity Assay to monitor cytotoxicity in HEK293 cells - 0 hour (AID 1224869); note: nearly all actives have a fitted effect of over 50% in size
Procedure, shortened: (§3)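 Fluorescence intensity, read at 0, 8, 16, 24, 32 and 40 h of compound treatment, reflected dye binding to DNA of dead HEK293 cells; compounds (23 nL, DMSO) were added 5 h after plating cells with reagent.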

[8] = qHTS RealTime-Glo MT Cell Viability Assay in HepG2 cells - 40 hour (AID 1224870); note: nearly all actives have a fitted effect of over 50% in size
Procedure, shortened: (§4)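 HepG2 cells (600/well) mixed with RealTime-Glo MT reagent, settled 5 h at 37 C/5% CO2 before compound addition. Nonlytic NanoLuc luminescence from viable-cell prosubstrate reduction read repeatedly during 40 h treatment at 37 C.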

[9] = A CellTox Green Cytotoxicity Assay to monitor cytotoxicity in HEK293 cells - 40 hour (AID 1224871); note: nearly all actives have a fitted effect of over 45% in size; note: potency is the fitted concentration of half-maximal effect
Procedure, shortened: as §3

[10] = qHTS RealTime-Glo MT Cell Viability Assay in HEK293 cells - 16 hour (AID 1224872); note: nearly all actives have a fitted effect of over 50% in size; note: potency is the fitted concentration of half-maximal effect
Procedure, shortened: as §2

[11] = qHTS RealTime-Glo MT Cell Viability Assay in HepG2 cells - 8 hour (AID 1224873); note: nearly all actives have a fitted effect of over 55% in size; note: potency is the fitted concentration of half-maximal effect
Procedure, shortened: as §4

[12] = qHTS RealTime-Glo MT Cell Viability Assay in HEK293 cells - 40 hour (AID 1224874); details: RealTime-Glo luminescence; max response: stronger effect = lower value; note: nearly all actives have a fitted effect of over 50% in size; note: potency is the fitted concentration of half-maximal effect
Procedure, shortened: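 Viable HEK293 cells reduce a cell-permeant prosubstrate; the product diffuses out and is consumed by NanoLuc in the medium to give light. Compounds went in after a 5 h incubation and plates were read over the treatment course.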

[13] = A CellTox Green Cytotoxicity Assay to monitor cytotoxicity in HEK293 cells - 24 hour (AID 1224875); note: nearly all actives have a fitted effect of over 45% in size; note: potency is the fitted concentration of half-maximal effect
Procedure, shortened: as §3

[14] = A CellTox Green Cytotoxicity Assay to monitor cytotoxicity in HepG2 cells - 16 hour (AID 1224876); note: nearly all actives have a fitted effect of over 45% in size
Procedure, shortened: (§5)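 Using 1536-well format, dye-containing HepG2 suspension was seeded, allowed 5 h at 37 C/5% CO2, dosed by pintool with compounds, positive and negative controls, and imaged for fluorescence across 40 h.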

[15] = qHTS RealTime-Glo MT Cell Viability Assay in HepG2 cells - 32 hour (AID 1224877); note: nearly all actives have a fitted effect of over 55% in size; note: potency is the fitted concentration of half-maximal effect
Procedure, shortened: as §1

[16] = A CellTox Green Cytotoxicity Assay to monitor cytotoxicity in HepG2 cells - 24 hour (AID 1224878); note: nearly all actives have a fitted effect of over 45% in size; note: potency is the fitted concentration of half-maximal effect
Procedure, shortened: as §5

[17] = A CellTox Green Cytotoxicity Assay to monitor cytotoxicity in HepG2 cells - 40 hour (AID 1224879); note: nearly all actives have a fitted effect of over 40% in size; note: potency is the fitted concentration of half-maximal effect
Procedure, shortened: as §5

[18] = target: Thyrotropin receptor (Homo sapiens) (UniProt P16473); assay: qHTS assay to identify small molecule agonists of the thyroid stimulating hormone receptor (TSHR) signaling pathway (AID 1224843; calls by dose curve; note: nearly all actives have a fitted effect of over 45% in size)
Procedure, shortened: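 TSHR-HEK293 cells in agonist mode, 30 min room-temperature step, then cAMP measured by competitive HTRF (cAMP-d2 with anti-cAMP cryptate) after 1 h at room temperature. Tested at 15 concentrations in triplicate.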

[19] = qHTS assay to identify small molecule antagonists of the estrogen related receptor (ERR) signaling pathway from Tox21 library (AID 1224848); note: nearly all actives have a fitted effect of over 50% in size; note: potency is the fitted concentration of half-maximal effect
Procedure, shortened: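 ERR reporter cell line (from NTP) seeded 2,000 cells/well, rested 6 h at 37 C/5% CO2, then pin-dosed with compounds in DMSO. After 18 h at 37 C, ONE-Glo added; luminescence read after 30 min at room temperature.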

[20] = qHTS assay to identify small molecule agonists of the estrogen related receptor (ERR) signaling pathway from Tox21 library (AID 1224849; calls by dose curve; note: nearly all actives have a fitted effect of over 15% in size); details: ERR reporter cell line, ONE-Glo luciferase, 18 h
Procedure, shortened: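 Screening used an NTP-provided ERR luciferase cell line. Compounds in DMSO were added 6 h after seeding and left 18 h at 37 C before a 30 min ONE-Glo step and luminescence reading.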
% is set by controls: 0 for no effect and ±100 for the full control effect.

Sequence of Thyrotropin receptor (Homo sapiens) (P16473 whole entry, looked up): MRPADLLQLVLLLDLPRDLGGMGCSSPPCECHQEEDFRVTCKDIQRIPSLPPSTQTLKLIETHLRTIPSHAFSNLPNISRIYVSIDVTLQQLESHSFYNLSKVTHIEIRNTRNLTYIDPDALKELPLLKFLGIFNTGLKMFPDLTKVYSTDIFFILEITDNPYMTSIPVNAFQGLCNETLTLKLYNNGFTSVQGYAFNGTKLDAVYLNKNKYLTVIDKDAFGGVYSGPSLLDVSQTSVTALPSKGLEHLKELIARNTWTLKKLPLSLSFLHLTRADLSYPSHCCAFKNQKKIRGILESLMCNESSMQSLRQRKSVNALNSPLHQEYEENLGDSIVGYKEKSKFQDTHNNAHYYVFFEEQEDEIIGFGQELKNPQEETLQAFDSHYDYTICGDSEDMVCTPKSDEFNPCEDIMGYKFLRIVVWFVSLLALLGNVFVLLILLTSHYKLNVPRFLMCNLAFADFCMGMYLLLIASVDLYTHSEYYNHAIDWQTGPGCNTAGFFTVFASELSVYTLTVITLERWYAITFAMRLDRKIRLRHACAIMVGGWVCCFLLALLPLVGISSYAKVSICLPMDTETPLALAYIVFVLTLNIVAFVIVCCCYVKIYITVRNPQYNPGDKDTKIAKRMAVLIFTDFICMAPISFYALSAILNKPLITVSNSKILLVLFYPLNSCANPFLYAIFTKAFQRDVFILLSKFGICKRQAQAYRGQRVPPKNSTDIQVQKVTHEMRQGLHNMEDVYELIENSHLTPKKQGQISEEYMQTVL

O=[N+]([O-])c1c(Cl)c(Cl)c(Cl)c(Cl)c1Cl
inactive: Potency [1] | Potency [2] | outcome [3] | Potency [4] | Potency [5] | Potency [6] | Potency [7] | Potency [8] | Potency [10] | Potency [11] | max response [12] 2.95% and 16.6% | Potency [13] | Potency [14] | Potency [15] | Potency [16] | Potency [17]
21.8 µM (active) and inactive: Potency [9]

c1ccc(P(c2ccccc2)c2ccccc2)cc1
inactive: Potency [18] | Potency [2] | outcome [3] | Potency [4] | Potency [5] | Potency [6] | Potency [7] | Potency [9] | Potency [10] | Potency [11] | max response [12] -31.4% | Potency [13] | Potency [14] | Potency [15] | Potency [16] | Potency [17]

O=c1oc2ccccc2c(O)c1C(CC(O)c1ccc(-c2ccc(Br)cc2)cc1)c1ccccc1 (stereo not given)
52 µM (active) and inactive: Potency [1]
inactive: Potency [2] | Potency [4] | Potency [5] | Potency [6] | Potency [7] | Potency [8] | Potency [9] | Potency [10] | Potency [11] | max response [12] -3.76% and 7.1% | Potency [13] | Potency [15] | Potency [16] | Potency [17]

CCCCNC(=O)n1c(NC(=O)OC)nc2ccccc21
inactive: Potency [18] | Potency [1] | outcome [3] | Potency [4] | Potency [5] | Potency [7] | Potency [9] | Potency [10] | Potency [11] | Potency [13] | Potency [15] | Potency [16]
active: Potency [12] 6.88 µM | Potency [17] 7.72 µM and 11 µM

C[C@]12CCC(=O)C[C@@H]1CC[C@@H]1[C@@H]2CC[C@]2(C)[C@@H](O)CC[C@@H]12
active: Potency [4] 79.1 µM | Potency [6] 21.6 µM | Potency [10] 21.6 µM | Potency [12] 21.6 µM
43.1 µM (active) and inactive: Potency [9]
inactive: Potency [1] | Potency [5] | Potency [7] | Potency [8] | Potency [11] | Potency [13] | Potency [15] | Potency [16]

CNC(=O)N(C)c1nnc(C(C)(C)C)s1
inactive: Potency [18] | Potency [1] | Potency [4] | Potency [5] | Potency [6] | Potency [7] | Potency [8] | Potency [9] | Potency [10] | Potency [11] | max response [12] -13.1% and 0.0487% | Potency [13] | Potency [14] | Potency [15] | Potency [16] | Potency [17]

Oc1cc(Cl)ccc1Oc1ccc(Cl)cc1Cl
50.1 µM (active) and inactive: Potency [1]
inactive: Potency [2] | activity change, positive = activation ([20]; at 42.5 µM (top of the series)) -45.8% | activity change, positive = activation ([20]; at 92.4 µM (top of the series)) -47.1% | Potency [7]
active: Potency [4] 51.7 µM and 43.8 µM | Potency [19] 11.1 µM and 18.8 µM | Potency [5] 42.2 µM [cytotoxic] and 23.9 µM | Potency [6] 20 µM | Potency [9] 44.7 µM | Potency [10] 22.4 µM and 23.9 µM | Potency [11] 22.4 µM and 23.9 µM | Potency [12] 34.1 µM | Potency [13] 22.4 µM | Potency [15] 25.1 µM | Potency [16] 22.4 µM and 21.3 µM | Potency [17] 25.1 µM and 23.9 µM

Brc1ccc(Oc2cc(Br)c(Br)cc2Br)c(Br)c1
active: Potency [6] 43.6 µM | Potency [12] 43.6 µM
inactive: Potency [1] | outcome [3] | Potency [4] | Potency [19] | activity change, positive = activation ([20]; at 92.4 µM (top of the series)) -14.5% | Potency [5] | Potency [7] | Potency [8] | Potency [9] | Potency [11] | Potency [13] | Potency [14] | Potency [15] | Potency [16] | Potency [17]
